Assay outcomes (PubChem)
IL1B secr inh: inflammasome signaling inhibition, IL-1 beta readout; activity change, % at 57.5 µM; AID 743279; hit rate 4.7% among 360,000; THP-1 LPS/ATP IL-1B secretion, AlphaLISA, 16 h; active compounds read low; in the data active means activity change below about -50%; inconclusive means mostly about -30% to -49%; further: on the % scale 0 is the no-effect control and ±100 the full control effect
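THP-1 cells pretreated 1 hr with compounds (up to 57.5 uM final), then stimulated with LPS (250 ng/mL final) plus ATP (1.25 mM final); secreted IL-1B measured by AlphaLISA after 16 hr, decreased signal indicating inhibition.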
TDP1 cell noCPT: qHTS for Inhibitors of human tyrosyl-DNA phosphodiesterase 1 (TDP1): qHTS in cells in absence of CPT | DT40 Tdp1-/- hTDP1 cells, no CPT, ATP luminescence, 48 h | Potency, µM (top dose mostly 46.2 µM), without a hit: top-dose activity change, negative = growth inhibition, most hits filed as inhibitors | hit rate 15% among 420,000 | AID 686978, 2013; further: potency means the concentration at half of the fitted maximal effect; on the % scale 0 is the no-effect control and ±100 the full control effect; nearly all actives have a fitted effect of over 55% in size
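A cellular qHTS used chicken DT40 cells lacking endogenous Tdp1 but carrying stably transfected human TDP1. Compounds were applied without camptothecin, and cell growth kinetics were judged by ATP-dependent luminescence after ≥48 hr.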
D3 ag: D3 dopamine receptor (human) agonism. D3R DiscoveRx beta-arrestin cells, luminescence, 90 min. max activation, %. hit rate 0.58% among 410,000. AID 652048; in the data active means max activation above about 30%; further: 0% is about no effect
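Agonist mode: compounds and dopamine controls were applied to plated cells for 90 min at 37 degrees C after an overnight attachment at 1500 cells/well. Luminescent read-out followed 30 - 60 minutes at room temperature with DiscoveRx detection reagent.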
TDP1 cell CPT: growth inhibition of DT40 Tdp1-/-;hTDP1 cells with camptothecin (screen for TDP1 inhibitors). chicken DT40 Tdp1-/-;hTDP1 cells + 20 nM CPT, ATP luminescence, 48 h. Potency, µM (highest dose often 46.2 µM), without a hit: at the top dose activity change, negative = growth inhibition, actives largely listed as inhibitors. hit rate 12% among 420,000. AID 686979; further: potency means the concentration at half of the fitted maximal effect; on the % scale 0 is the no-effect control and ±100 the full control effect; nearly all actives have a fitted effect of over 55% in size
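Chicken DT40 Tdp1-/- cells complemented with human TDP1, 400 cells/well, exposed to compounds plus 20 nM camptothecin for at least 48 h at 37 C; viability read as ATP content by CellTiter-Glo luminescence.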
ClpP mod: qHTS Assay for Activators of ClpP; purified B. subtilis ClpP, FRET peptide cleavage, 20 min; Potency, µM (doses to about 57.5 µM), inactives show top-dose activity change, negative = active; hit rate 1.9% among 340,000; active means well fitted falling curve with a large enough effect; inconclusive means small, poorly fitted or top-dose-only effect; inactive means no such curve, though single readings can be large or run the other way; further: potency means the concentration at half of the fitted maximal effect; the source files actives as falling curves though it sought activators and does not explain the sign; nearly all actives have a fitted effect of over 65% in size
Target sequence (P80244 whole entry, looked up): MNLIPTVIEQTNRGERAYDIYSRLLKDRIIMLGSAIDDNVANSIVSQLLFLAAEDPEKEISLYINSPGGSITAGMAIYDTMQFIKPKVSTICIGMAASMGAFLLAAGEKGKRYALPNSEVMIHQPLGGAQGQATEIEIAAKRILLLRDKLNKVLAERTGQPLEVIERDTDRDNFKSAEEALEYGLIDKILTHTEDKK
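Buffer: 100 mM Tris/HCl pH8, 100 mM KCl, 0.05% low protease BSA, 2.5% glycerol, 0.01% Tween-20. ClpP 10 microg/mL final; 20 min RT; delta FRET normalized to ADEP and DMSO controls.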
DRD3 antagonist: blocks the human D3 dopamine receptor; D3R cells, DiscoveRx beta-arrestin luminescence, antagonist mode; active compounds read low; max response, negative = inhibition, %; AID 652054; hit rate 2.5% among 360,000; in the data active means max response below about -50%; inconclusive means no clear call, values can overlap the other calls; further: on the % scale 0 is the no-effect control and ±100 the full control effect
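Cells plated overnight at 1500 cells/well, then exposed to library compounds with dopamine controls for 90 minutes at 37 degrees C. DiscoveRx reagent added for 30–60 minutes at room temperature; luminescence read, quantitative HTS format.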
The depositor's hits bear a star; ? = inconclusive; . = not tested or not shown; [ ] = remark or other dose. In the library only some 21% were active in any assay of this set; here they are far more common. Unless noted, the call rests on the fitted dose curve; in most records, active means well fitted inhibition curve with a large enough effect; inconclusive means small, poorly fitted or top-dose-only effect; inactive means flat fitted curve, though single readings scatter.

SMILES	IL1B secr inh	TDP1 cell noCPT	D3 ag	TDP1 cell CPT	ClpP mod	DRD3 antagonist
COc1ccc(S(=O)(=O)N2CCN(CCOc3ccc(Br)cc3)CC2)cc1OC	-21.0	14.6µM*	0.4	?	-2.1%	8.4
Nc1c(-c2ccccc2)cnc2c(-c3ccccc3)cnn12	-10.0	?	2.7	-12.3%	4.1%	0.0
CCOC(=O)c1cccc(NC(=O)c2ccc3c(c2)nnn3CC)c1	.	?	-4.7	?	1.2%	.
COc1cc(NC(=O)CN2CCN(c3ccccn3)CC2)cc(OC)c1OC	5.0	-19.2%	-8.1	-29.4%	.	-15.8
CCN1CCN(c2ccc(N=Cc3ccccc3O)cc2)CC1	62.0	?	-7.8	-13.7%	-2.6%	-1.7
COc1ccc(NC(=O)C2Cc3c(-c4cccc(C(N)=O)c4)ccnc3O2)cc1OC (stereo not drawn)	16.1	7.31µM*	39.2*	11.6µM*	?	0.0
O=C(Nc1cccnc1)c1cccs1	21.5	0.366µM*	-18.0	0.326µM*	1.5%	20.4
C#CC[N+]1(CC#Cc2ccccc2)CCCCC1	11.0	16.4µM*	-2.0	16.4µM*	.	7.9
O=C1OC(c2cccs2)=N/C1=C\c1ccc(-c2cccc(Cl)c2)o1	25.8	?	7.5	20.6µM*	-0.2%	-2.9
O=C(/C=C\c1ccccc1)NC1CC(=O)N(c2ccccc2)C1 (stereo not drawn)	.	-6.7%	45.2*	-16.2%	-1.1%	.
Cc1cc(Cl)ccc1OCC(=O)NNC(=O)C1CCCO1 (stereo not drawn)	0.0	-2.1%	7.9	1.9%	.	4.0
Cc1onc(-c2c(F)cccc2Cl)c1C(=O)Nc1cc(S(=O)(=O)N2CCCCC2)ccc1O	-17.1	16.4µM*	9.2	16.4µM*	-3.3%	55.9
CC(C)=CCc1c2c(c(O)c3c(=O)c(O)c(-c4ccccc4)oc13)C=CC(C)(C)O2	.	-9.7%	.	-6.3%	.	.
COc1ccc(-c2nc(S(=O)(=O)c3ccccc3)c(N3CCCC3)o2)cc1	5.3	-4.7%	1.6	-0.7%	-1.9%	0.0
C=CCc1ccc(OCCOCCNCCCC)c(OC)c1	-17.8	?	-14.7	?	-3.4%	?
CSCCC(NS(=O)(=O)c1ccc(Cl)cc1)C(=O)OCC(=O)NC12CC3CC(CC(C3)C1)C2 (stereo not drawn)	-24.2	?	0.6	12.6µM*	-1.2%	6.0
Cc1cc2c(cc1S(=O)(=O)N1CCN(c3cccc(C(F)(F)F)c3)CC1)OCC(=O)N2	53.7	?	-5.9	18.4µM*	-0.6%	-11.2
CCOc1cc(C2C(C#N)=C(N)Oc3n[nH]c(CC)c32)ccc1OCCN1CCOCC1 (stereo not drawn)	-61.0*	-10.5%	-6.4	-17.5%	0.5%	?
CCn1c(=NC(=O)CSC(C)=O)sc2cc(OC)ccc21	25.1	?	0.4	?	-4.2%	-19.0
OC(COc1ccccc1)CN1CCN(C(c2ccccc2)c2ccccc2)CC1 (stereo not drawn)	?	?	-27.4	?	-0.9%	-95.5*
COc1cccc2c1cc1c(=O)n(CC(=O)NCCCN3CCN(C)CC3)nc(C)n12	56.4	3.9%	-5.3	24.7%	?	1.6
COc1cc2ccccc2cc1C(=O)O	12.9	-13.9%	2.4	-1.3%	?	2.8
CC1(C)Cc2c(sc3nnn(Cc4ccc(Cl)cc4)c(=O)c23)CO1	-8.9	13µM*	-6.2	?	-2.0%	0.8
CCNC(=O)CNC(=O)c1nn(Cc2ccccc2)c(=O)c2ccccc12	-9.4	-19.2%	-11.1	-26.6%	.	-12.1
CC(C)C(=O)N1CCN(c2ccccc2NC(=O)c2cccc(Cl)c2)CC1	?	16.4µM*	-2.4	?	-0.1%	7.8
COc1ccc2c(C)c(CC(=O)NCCc3ccccc3)c(=O)oc2c1OC	.	-13.8%	-8.7	-0.2%	?	.
CCOC(=O)Cn1c(=O)n(C2CCCCC2)c2nc(-c3ccc(Cl)cc3)nc(C(N)=O)c21	.	.	-8.8	.	-15.4%	.
